Consider one sequence from article PMC7862700, “An all-to-all approach to the identification of sequence-specific readers for epigenetic DNA modifications on cytosine”.

What all share (assay): DAPPL (digital affinity profiling via proximity ligation, sequencing); 10 mM Tris-HCl pH 7.5, 50 mM NaCl, 1 mM DTT, 4% glycerol, room temperature, 30 min; GST-TFs on glutathione beads, 16-mer random dsDNA library, 0.1% formaldehyde crosslink after washing; high values mean tight binding
For one assay, the target named is T1, FEV (Homo sapiens, UniProt Q99581 1-238).
T1 sequence: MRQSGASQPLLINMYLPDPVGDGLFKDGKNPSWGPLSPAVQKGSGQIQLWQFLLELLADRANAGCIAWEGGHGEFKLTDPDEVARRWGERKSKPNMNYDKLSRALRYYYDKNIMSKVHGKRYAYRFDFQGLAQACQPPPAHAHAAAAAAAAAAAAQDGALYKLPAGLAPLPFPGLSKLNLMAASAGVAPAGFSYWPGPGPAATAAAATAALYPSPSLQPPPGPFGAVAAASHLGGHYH
To be noted: protein: recombinant; tags: N-terminal GST; dsDNA, one strand shown. In short, it runs like this: (§1)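 Binding signal is each hexamer's read frequency for a factor divided by its frequency in the tag-only sample. The factors were GST-fused human transcription factors from yeast, captured on glutathione beads, DNA-barcoded and pooled with that sample. Pools were incubated with 200 nmole of a random double-stranded 16-mer DNA library in Tris/NaCl/DTT/glycerol buffer at room temperature for 30 min, then washed, crosslinked with 0.1% formaldehyde, proximity-ligated with BsaI/T4 ligase (1 h, 37 °C), PCR-amplified and sequenced on an Illumina NextSeq500.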

The target in the next assay is ETV5 (Homo sapiens, UniProt P41161 1-510). To be noted: protein: recombinant; tags: N-terminal GST; dsDNA, one strand shown. In short, it runs like this:
as §1

A further assay deals with HSF1 (Homo sapiens, UniProt Q00613 1-529). To be noted: protein: recombinant; tags: N-terminal GST; chain copies: 3; dsDNA, one strand shown. The essentials: as §1
Chain of HSF1 (Q00613 whole entry): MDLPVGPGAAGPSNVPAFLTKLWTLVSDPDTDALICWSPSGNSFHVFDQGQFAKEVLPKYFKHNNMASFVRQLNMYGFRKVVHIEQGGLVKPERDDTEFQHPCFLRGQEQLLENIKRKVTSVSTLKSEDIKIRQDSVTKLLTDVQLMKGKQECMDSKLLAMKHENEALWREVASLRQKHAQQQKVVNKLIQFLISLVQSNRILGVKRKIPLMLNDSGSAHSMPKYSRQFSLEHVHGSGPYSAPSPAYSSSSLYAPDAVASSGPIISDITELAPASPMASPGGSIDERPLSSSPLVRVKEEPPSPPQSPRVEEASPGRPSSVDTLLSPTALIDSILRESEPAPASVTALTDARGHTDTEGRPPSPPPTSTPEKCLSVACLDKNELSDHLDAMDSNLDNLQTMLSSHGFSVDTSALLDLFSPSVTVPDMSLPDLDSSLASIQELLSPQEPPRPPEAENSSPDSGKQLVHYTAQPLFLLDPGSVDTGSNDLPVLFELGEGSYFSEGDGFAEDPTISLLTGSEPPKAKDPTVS
The next assay has as its target T2, SPIC (Homo sapiens, UniProt Q8N5J4 1-248).
T2 sequence: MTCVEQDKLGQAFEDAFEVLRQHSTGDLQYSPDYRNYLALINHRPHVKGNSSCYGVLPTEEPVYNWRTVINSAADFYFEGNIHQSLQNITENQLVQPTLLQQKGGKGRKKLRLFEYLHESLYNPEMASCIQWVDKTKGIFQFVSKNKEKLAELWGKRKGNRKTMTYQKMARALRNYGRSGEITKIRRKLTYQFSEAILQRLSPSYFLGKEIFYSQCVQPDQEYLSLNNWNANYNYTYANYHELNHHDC
The following applies: protein: recombinant; tags: N-terminal GST; dsDNA, one strand shown. In short, it runs like this:
as §1

Another assay addresses ELF4 (Homo sapiens, UniProt Q99607 1-663). To be noted: protein: recombinant; tags: N-terminal GST; dsDNA, one strand shown. The essentials:
as §1

Another assay concerns the target T3, ELK4 (Homo sapiens, UniProt P28324-2 1-405).
T3 sequence: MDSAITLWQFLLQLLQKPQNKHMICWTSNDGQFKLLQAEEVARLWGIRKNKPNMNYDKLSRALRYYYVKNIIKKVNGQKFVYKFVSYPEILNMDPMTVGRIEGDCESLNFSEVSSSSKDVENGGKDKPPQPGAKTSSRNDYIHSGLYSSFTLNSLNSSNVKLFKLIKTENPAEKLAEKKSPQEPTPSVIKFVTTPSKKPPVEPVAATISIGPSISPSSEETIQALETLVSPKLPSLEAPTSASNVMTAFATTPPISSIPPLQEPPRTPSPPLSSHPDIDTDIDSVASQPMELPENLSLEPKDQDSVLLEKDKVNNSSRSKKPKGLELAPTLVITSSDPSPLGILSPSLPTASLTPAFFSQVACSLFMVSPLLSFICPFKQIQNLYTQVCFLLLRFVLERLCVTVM
To be noted: protein: recombinant; tags: N-terminal GST; dsDNA, one strand shown. The essentials:
as §1

In the next assay the target is T4, ETV2 (Homo sapiens, UniProt O00321 1-342).
T4 sequence: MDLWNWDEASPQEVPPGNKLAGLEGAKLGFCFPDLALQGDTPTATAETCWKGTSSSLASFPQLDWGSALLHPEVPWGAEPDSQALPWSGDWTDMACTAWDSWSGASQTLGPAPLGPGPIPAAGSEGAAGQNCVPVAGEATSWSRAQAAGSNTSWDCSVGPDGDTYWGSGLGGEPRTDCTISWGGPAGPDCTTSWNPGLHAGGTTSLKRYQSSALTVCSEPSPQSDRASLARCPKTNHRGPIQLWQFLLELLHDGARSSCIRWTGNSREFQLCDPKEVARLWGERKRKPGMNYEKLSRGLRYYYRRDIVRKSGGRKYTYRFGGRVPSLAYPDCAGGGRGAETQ
To be noted: protein: recombinant; tags: N-terminal GST; dsDNA, one strand shown. In short, it runs like this: as §1

A further assay has as its target T5, ELF3 (Homo sapiens, UniProt P78545 1-371).
T5 sequence: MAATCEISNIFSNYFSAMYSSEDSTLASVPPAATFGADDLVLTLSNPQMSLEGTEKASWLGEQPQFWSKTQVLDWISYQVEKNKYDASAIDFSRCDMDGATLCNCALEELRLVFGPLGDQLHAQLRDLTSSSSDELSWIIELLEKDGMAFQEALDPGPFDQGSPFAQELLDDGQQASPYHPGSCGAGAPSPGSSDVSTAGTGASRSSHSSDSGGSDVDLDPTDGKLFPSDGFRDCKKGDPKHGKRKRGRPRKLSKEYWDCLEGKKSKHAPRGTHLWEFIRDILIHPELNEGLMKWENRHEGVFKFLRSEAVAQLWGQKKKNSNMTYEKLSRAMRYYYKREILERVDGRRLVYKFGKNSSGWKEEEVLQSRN
To be noted: protein: recombinant; tags: N-terminal GST; dsDNA, one strand shown. The essentials:
as §1

The next assay addresses CRX (Homo sapiens, UniProt O43186 1-299). The following applies: protein: recombinant; tags: N-terminal GST; dsDNA, one strand shown. The essentials: as §1
In a further assay the target is ETV1 (Homo sapiens, UniProt P50549 1-477). The following applies: protein: recombinant; tags: N-terminal GST; dsDNA, one strand shown. In short, it runs like this:
as §1

The target in a further assay is T6, ERF (Homo sapiens, UniProt P50548 1-548).
T6 sequence: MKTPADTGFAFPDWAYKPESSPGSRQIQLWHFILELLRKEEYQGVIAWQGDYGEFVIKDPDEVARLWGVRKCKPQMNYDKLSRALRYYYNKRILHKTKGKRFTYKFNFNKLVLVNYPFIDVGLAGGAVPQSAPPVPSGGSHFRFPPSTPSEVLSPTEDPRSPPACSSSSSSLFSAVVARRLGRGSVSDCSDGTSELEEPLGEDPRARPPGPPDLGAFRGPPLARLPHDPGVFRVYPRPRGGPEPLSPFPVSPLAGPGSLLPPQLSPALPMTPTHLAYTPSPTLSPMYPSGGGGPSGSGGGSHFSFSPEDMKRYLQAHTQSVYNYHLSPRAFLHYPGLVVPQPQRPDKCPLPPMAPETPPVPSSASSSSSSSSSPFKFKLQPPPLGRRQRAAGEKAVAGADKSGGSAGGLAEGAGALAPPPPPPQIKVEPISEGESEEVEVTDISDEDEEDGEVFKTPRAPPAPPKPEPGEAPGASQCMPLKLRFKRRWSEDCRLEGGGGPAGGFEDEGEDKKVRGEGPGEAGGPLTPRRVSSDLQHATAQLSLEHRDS
To be noted: protein: recombinant; tags: N-terminal GST; dsDNA, one strand shown. In short, it runs like this:
as §1

The target of another assay is T7, ETV3L (Homo sapiens, UniProt Q6ZN32 1-361).
T7 sequence: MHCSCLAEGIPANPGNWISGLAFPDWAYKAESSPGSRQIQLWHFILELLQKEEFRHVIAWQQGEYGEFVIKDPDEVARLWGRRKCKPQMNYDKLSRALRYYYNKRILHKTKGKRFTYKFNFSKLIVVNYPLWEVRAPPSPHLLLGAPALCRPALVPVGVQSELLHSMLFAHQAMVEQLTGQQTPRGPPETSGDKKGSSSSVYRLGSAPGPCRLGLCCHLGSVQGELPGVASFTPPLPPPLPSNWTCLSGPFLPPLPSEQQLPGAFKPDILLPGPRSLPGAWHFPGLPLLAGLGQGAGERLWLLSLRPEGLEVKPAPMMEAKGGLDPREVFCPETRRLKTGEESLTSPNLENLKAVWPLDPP
To be noted: protein: recombinant; tags: N-terminal GST; dsDNA, one strand shown. In short, it runs like this:
as §1

Another assay addresses T8, ETS2 (Homo sapiens, UniProt P15036 1-469).
T8 sequence: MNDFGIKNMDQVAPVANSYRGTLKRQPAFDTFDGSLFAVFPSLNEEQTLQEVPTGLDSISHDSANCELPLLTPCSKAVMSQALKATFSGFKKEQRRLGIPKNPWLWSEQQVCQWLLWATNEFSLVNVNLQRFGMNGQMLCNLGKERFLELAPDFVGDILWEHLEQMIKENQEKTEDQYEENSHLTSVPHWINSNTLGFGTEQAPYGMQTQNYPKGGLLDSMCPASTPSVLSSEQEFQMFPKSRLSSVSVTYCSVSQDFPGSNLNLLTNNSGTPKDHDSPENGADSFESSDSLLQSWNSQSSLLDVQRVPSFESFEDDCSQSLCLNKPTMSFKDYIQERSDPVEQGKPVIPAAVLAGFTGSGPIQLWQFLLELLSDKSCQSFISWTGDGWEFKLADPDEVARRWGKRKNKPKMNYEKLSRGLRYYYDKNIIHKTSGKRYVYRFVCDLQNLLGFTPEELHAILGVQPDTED
To be noted: protein: recombinant; tags: N-terminal GST; dsDNA, one strand shown. In short, it runs like this: as §1

For another assay, the target named is T9, SPDEF (Homo sapiens, UniProt O95238 1-335).
T9 sequence: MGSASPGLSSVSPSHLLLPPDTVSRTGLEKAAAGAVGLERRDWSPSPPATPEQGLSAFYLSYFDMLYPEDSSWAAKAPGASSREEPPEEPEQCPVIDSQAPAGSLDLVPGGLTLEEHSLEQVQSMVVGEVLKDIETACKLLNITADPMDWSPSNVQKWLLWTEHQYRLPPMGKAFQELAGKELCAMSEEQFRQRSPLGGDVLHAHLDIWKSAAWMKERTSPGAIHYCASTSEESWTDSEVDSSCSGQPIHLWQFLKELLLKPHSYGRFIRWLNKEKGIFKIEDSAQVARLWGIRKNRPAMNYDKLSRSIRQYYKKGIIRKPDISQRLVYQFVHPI
To be noted: protein: recombinant; tags: N-terminal GST; dsDNA, one strand shown. In short, it runs like this:
as §1

For a further assay, the target named is T10, ETV7 (Homo sapiens, UniProt Q9Y603 1-341).
T10 sequence: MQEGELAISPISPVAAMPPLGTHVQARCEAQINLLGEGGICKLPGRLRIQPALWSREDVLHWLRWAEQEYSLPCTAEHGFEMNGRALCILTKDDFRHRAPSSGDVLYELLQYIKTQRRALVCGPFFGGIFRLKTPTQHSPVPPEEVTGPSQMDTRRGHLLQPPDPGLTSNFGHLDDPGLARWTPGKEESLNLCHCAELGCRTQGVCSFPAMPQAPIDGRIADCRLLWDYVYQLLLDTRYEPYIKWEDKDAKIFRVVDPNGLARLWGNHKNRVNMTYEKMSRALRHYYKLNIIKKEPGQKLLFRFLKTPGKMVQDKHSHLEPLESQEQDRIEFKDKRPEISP
The following applies: protein: recombinant; tags: N-terminal GST; dsDNA, one strand shown. In short, it runs like this:
as §1

The target of another assay is T11, ELF5 (Homo sapiens, UniProt Q9UKW6-2 1-255).
T11 sequence: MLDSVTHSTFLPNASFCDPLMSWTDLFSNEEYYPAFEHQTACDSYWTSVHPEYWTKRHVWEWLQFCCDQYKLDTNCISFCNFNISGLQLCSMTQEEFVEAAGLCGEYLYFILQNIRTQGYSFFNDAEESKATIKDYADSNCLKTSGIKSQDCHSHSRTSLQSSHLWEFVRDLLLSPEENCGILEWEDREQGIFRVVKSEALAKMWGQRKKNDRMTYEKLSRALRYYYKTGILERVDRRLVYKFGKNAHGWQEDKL
The following applies: protein: recombinant; tags: N-terminal GST; dsDNA, one strand shown. The essentials: as §1

In the next assay the target is T12, ETV3 (Homo sapiens, UniProt P41162-2 1-143).
T12 sequence: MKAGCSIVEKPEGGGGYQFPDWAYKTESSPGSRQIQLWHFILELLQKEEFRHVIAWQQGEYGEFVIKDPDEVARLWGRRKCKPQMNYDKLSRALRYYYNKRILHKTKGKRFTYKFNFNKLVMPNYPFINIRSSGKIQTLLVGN
The following applies: protein: recombinant; tags: N-terminal GST; dsDNA, one strand shown. In short, it runs like this: as §1

The next assay addresses ETV6 (Homo sapiens, UniProt P41212 1-452). To be noted: protein: recombinant; tags: N-terminal GST; dsDNA, one strand shown. The essentials:
as §1

Chain of ETV1 (P50549 whole entry): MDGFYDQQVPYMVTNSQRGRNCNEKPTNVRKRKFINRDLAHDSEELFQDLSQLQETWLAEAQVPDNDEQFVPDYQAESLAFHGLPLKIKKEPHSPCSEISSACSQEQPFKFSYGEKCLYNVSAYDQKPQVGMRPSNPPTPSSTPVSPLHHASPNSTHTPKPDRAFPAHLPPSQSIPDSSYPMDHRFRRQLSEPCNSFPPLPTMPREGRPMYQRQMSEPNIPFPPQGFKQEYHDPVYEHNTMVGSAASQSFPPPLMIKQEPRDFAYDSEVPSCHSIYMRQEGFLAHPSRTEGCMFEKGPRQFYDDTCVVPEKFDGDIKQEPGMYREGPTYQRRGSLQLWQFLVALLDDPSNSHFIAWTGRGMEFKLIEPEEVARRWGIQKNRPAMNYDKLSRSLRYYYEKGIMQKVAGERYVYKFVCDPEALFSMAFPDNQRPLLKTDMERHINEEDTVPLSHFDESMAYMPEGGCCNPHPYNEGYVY
Chain of ELF4 (Q99607 whole entry): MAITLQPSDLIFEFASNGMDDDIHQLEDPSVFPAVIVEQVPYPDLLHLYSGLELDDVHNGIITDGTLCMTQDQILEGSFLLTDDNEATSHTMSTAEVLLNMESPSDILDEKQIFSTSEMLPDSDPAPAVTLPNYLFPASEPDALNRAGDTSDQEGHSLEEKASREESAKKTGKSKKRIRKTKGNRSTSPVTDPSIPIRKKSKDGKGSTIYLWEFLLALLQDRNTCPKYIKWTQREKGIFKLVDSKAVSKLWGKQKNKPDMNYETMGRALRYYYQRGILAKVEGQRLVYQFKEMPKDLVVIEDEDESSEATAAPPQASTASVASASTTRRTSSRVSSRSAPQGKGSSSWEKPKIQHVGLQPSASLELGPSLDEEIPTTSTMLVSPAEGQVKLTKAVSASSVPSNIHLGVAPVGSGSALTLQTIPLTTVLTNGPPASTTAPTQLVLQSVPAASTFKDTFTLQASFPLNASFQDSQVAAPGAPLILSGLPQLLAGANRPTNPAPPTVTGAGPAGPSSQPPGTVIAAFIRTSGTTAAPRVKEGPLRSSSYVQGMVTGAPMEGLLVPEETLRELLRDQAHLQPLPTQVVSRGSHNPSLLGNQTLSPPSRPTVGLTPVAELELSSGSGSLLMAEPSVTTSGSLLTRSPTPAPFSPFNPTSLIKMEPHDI
Chain of ETV5 (P41161 whole entry): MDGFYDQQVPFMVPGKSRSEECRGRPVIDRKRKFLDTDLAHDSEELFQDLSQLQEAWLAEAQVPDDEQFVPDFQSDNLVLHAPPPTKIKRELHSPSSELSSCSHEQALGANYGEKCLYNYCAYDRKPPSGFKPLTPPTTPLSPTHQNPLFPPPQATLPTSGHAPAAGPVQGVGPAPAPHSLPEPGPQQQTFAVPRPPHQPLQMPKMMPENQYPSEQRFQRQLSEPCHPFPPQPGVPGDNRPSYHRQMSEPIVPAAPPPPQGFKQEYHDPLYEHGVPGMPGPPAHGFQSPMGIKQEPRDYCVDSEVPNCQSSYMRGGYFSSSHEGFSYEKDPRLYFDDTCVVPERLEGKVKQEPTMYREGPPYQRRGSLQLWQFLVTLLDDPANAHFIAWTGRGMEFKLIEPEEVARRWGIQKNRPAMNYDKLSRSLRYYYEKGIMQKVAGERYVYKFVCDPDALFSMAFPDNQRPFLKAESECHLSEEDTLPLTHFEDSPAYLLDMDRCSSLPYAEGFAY
Chain of ETV6 (P41212 whole entry): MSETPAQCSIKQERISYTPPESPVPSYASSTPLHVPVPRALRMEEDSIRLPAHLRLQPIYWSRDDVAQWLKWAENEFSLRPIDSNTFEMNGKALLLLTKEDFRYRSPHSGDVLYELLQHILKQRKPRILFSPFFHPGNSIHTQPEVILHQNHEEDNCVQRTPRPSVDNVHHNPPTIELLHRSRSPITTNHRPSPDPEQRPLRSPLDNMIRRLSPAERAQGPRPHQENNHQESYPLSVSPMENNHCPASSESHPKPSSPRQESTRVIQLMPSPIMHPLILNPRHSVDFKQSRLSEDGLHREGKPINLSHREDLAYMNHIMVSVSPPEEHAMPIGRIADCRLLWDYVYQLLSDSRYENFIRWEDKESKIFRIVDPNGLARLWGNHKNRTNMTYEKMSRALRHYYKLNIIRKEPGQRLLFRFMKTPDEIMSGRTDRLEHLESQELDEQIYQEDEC
Chain of CRX (O43186 whole entry): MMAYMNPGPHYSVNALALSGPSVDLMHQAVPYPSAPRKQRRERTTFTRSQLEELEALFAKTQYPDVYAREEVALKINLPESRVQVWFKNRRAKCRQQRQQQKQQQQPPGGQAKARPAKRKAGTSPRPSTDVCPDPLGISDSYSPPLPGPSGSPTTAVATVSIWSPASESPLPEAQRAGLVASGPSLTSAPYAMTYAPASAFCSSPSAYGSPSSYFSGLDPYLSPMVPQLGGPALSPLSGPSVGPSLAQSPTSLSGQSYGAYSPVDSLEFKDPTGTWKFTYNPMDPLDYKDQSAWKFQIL

On to TTCAGG, for which the binding signal with FEV is 1.05 fold enrichment (6-mer frequency, TF over GST control); in the assay with ETV5 it was 1.13 fold enrichment (6-mer frequency, TF over GST control); in the assay with HSF1, 1.22 fold enrichment (6-mer frequency, TF over GST control); with SPIC, 1.13 fold enrichment (6-mer frequency, TF over GST control); with ELF4, 1.11 fold enrichment (6-mer frequency, TF over GST control); with ELK4, 1.19 fold enrichment (6-mer frequency, TF over GST control). In addition, the binding signal in the assay with ETV2 was 1.14 fold enrichment (6-mer frequency, TF over GST control); in the assay with ELF3 it was 1.07 fold enrichment (6-mer frequency, TF over GST control); with CRX it was 1.01 fold enrichment (6-mer frequency, TF over GST control); in the assay with ETV1, 1.15 fold enrichment (6-mer frequency, TF over GST control); in the assay with ERF, 1.15 fold enrichment (6-mer frequency, TF over GST control); with ETV3L, 1.1 fold enrichment (6-mer frequency, TF over GST control). Further, the binding signal with ETS2 was 1.12 fold enrichment (6-mer frequency, TF over GST control); in the assay with SPDEF, 1.25 fold enrichment (6-mer frequency, TF over GST control); with ETV7 it was 1.15 fold enrichment (6-mer frequency, TF over GST control); with ELF5, 1.15 fold enrichment (6-mer frequency, TF over GST control); in the assay with ETV3, 1.1 fold enrichment (6-mer frequency, TF over GST control); with ETV6, 1.11 fold enrichment (6-mer frequency, TF over GST control).
